Measured values: PMC5869772, “Quantitative profiling of BATF family proteins/JUNB/IRF hetero-trimers using Spec-seq”

biological target: T1, BATF;JUNB (human;human, UniProt Q16520;P17275 1-125;148-347, |); assay: Spec-seq (EMSA and sequencing of bound and unbound bands); 100 nM BATFx-JUNB, 1 uM dsDNA library, 50 mM K acetate, 20 mM Tris-acetate, 10 mM Mg acetate, 100 ug/ml BSA, pH 7.9, 10% glycerol, 30 min on ice; native 9% PAGE at 4 C; low values mean tight binding; settings: protein: recombinant;recombinant; tags: N-terminal mCherry-TEV, cleaved off;C-terminal 6His; copies: 1;1; dsDNA, one strand shown
T1 sequence 1: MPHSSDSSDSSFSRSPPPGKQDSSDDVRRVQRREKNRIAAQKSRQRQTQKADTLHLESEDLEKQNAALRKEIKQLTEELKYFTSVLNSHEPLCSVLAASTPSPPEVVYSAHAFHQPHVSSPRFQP
T1 sequence 2: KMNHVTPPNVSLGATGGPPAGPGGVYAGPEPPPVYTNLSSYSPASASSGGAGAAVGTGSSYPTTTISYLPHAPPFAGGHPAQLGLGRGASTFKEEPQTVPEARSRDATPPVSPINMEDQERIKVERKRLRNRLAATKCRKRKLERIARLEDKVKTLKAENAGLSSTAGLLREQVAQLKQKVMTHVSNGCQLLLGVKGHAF
Outline: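 The protein, at 100 nM, was incubated with 1 μM double-stranded degenerate DNA library for 30 min on ice in NEB Cutsmart buffer with 10% glycerol, then resolved by native 9% PAGE at 4 °C. Excised bound and unbound bands were PCR-barcoded and Illumina-sequenced, and each sequence's relative binding energy in kT is −ln of its bound/unbound read-count ratio.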

Row | Sequence | binding signal [kT]
1 | GATAGTCTCATTTTCACCCCGTGAAACTCAGTCATTGTTCCATTACAGTATCTGT | -0.328
2 | GATAGTCTCATTTTCACCCCGTGAAATAACTCATTTGTTCCATTACAGTATCTGT | -0.0626
3 | GATAGTCTCATTTTCACCCCGTGAAATTACGTCATTGTTCCATTACAGTATCTGT | -0.943
4 | GATAGTCTCATTTTCACCCCGTGAAATGACTCGTTTGTTCCATTACAGTATCTGT | -0.0971
5 | GATAGTCTCATTTTCACCCCGTGAAATGACGTCCTTGTTCCATTACAGTATCTGT | 0.097
6 | GATAGTCTCATTTTCACCCCGTGAAATGACCCATTTGTTCCATTACAGTATCTGT | 0.311
7 | GATAGTCTCATTTTCACCCCGTGAAATGCCGTCATTGTTCCATTACAGTATCTGT | -0.311
8 | GATAGTCTCATTTTCACCCCGTGAAATGACTAAATTGTTCCATTACAGTATCTGT | -0.125
9 | GATAGTCTCATTTTCACCCCGTGAAATGACTCACTTGTTCCATTACAGTATCTGT | -0.778
10 | GATAGTCTCATTTTCACCCCGTGAAATGACGCAATTGTTCCATTACAGTATCTGT | -0.574
11 | GATAGTCTCATTTTCACCCCGTGAAATTGCGTCATTGTTCCATTACAGTATCTGT | -0.89
12 | GATAGTCTCATTTTCACCCCGTGAAACTGCGTCATTGTTCCATTACAGTATCTGT | -0.647
13 | GATAGTCTCATTTTCACCCCGTGAAATGAGTGAATTGTTCCATTACAGTATCTGT | 0.0809
14 | GATAGTCTCATTTTCACCCCGTGAAATGACTCTCTTGTTCCATTACAGTATCTGT | 0.11
15 | GATAGTCTCATTTTCACCCCGTGAAAGCGAGTCATTGTTCCATTACAGTATCTGT | -0.514
